Compounds without any hit were thinned out: in the full panel of roughly 83,000, 20% have a hit.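 The test compound was applied at a single concentration to cells in 96-well plates for 48 hours, and percent growth was recorded.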 Unmarked numbers belong to inactive results. Calls of active or inactive are those of the source. How the source made its calls: active means growth percent below 10; inactive means the rest.

This assay concerns MDA-MB-468 breast. In words: NCI-60 one-dose screen, 48 h (100 = growth as untreated, 0 = no growth, -100 = all killed). The note with it: 10 µM unless noted.
With `COc1ccc2c(c1)N(CCO)C1=C(C(=O)OC1)C2c1cccc(F)c1` (stereo not given), the growth is 7.89% (active). The result for `O=c1ccc(=O)n(-c2nc(-c3ccc([N+](=O)[O-])cc3)cs2)[nH]1` reads 99.3%. For `COc1ccc2nc3cc(Cl)ccc3c(NC(=O)CSc3ccc(Cl)cc3)c2c1`, the growth is -81.7% (active).

Take `OCc1cc(CN2CCCCC2)c(O)c2ncccc12`: the growth was 76.7%.

In the case of `CC/C=C/[C@@H]1C=C[C@@H]2CCC[C@H]2[C@@H]1CC[C@H](O)[C@H](C)N`, the growth is -76.6% (active).

With `COC(CCP(=O)(c1ccccc1)c1ccccc1)(C(=O)c1ccccc1)c1ccccc1` (stereo not given), the growth was 54.7%. The result for `O=C(CCl)N1c2ccccc2Oc2ccc3ccccc3c21` reads -72.5% (active). For the compound `N#Cc1ccc(NC(=O)Nc2nc3ccc(OC(F)(F)F)cc3s2)cc1`, the growth is -2.64% (active).

Regarding `Cc1c(C(=O)N[C@H](CO)Cc2ccccc2)[nH]c2ccc(Cl)cc2c1=O`, the growth was 95.5%. The result for `O=C(OCc1ncc(-c2ccc(C(F)(F)F)cc2)c(NC2CCCCCC2)n1)c1c(F)c(F)c(F)c(F)c1F` reads 16.9%.

With `O=C(Nc1ccccc1O)c1ccc(-c2ccc(Cl)cc2Cl)o1`, the growth is 80.8%.

For `O=c1[nH]c2cc(Cl)ccc2n1C1CCN(c2ccc3nnc(Cl)n3n2)CC1`, the growth was 85.3%. For `Fc1ccc2c(-c3cncn3CCc3ccccc3)c[nH]c2c1`, the growth was 74.6%. The result for `C[C@@H]1C[C@H]2C(=O)OCC(NC(=O)[C@H](Cc3cc(F)cc(F)c3)NC(=O)Nc3ccc(Cl)cc3F)C(=O)N3CCC[C@H]3C(=O)N3CCCC[C@H]3C(=O)N[C@@H](C)C(=O)N2C1` (stereo not given in full) reads -6.95% (active). The result for `CCCCNCCCCCNc1cc(OC)cc2cccnc12` reads 68.8%. The result for `c1cc(OCCN2CCCCCC2)ccc1CNc1ccc2nc(CCC3CCCCC3)[nH]c2c1` reads 58.2%; that for `CN1CCCC1=Nc1ccccc1`, 107%; that for `CCCCCCCC/C=C/CCCCCCCC1=NCC[N+]1(CCO)CCO`, 23%. Turning to `CC1=C/C(=N\N=C2/C=C(C)CC(C)(C)C2)CC(C)(C)C1`, the growth is 98.5%. The result for `O=C1c2cccc3cccc(c23)C(=O)N1CC#Cc1ccc2c3c(cccc13)C(=O)N(CCN1CCNCC1)C2=O` reads 111%.

As to `COc1ccc(-c2nc(/C=N/Nc3cc(C)nc4ccc(Cl)cc34)c(C)o2)cc1`, the growth was -73.7% (active).

As for `N#C/C(=C\c1ccc([N+](=O)[O-])cc1)n1nnc2cc(F)c(F)cc21`, the growth is -40% (active).

`O=C1NC(=O)c2c(CCCSc3nc4ccccc4c(=O)n3CCc3ccccc3)cccc21`: the growth was 112%. Turning to `C#CCOc1cccc(Nc2ncnc3c2ncn3C2CCN(C(=O)CCl)C2)c1` (stereo not given), the growth is -65.7% (active). The result for `C#Cc1cccc(NC(=O)c2ccc(NC(=O)C=C)cc2)c1` reads 14.6% [8.25 µM]; that for `COc1cc2c(c(OC)c1OC)C(=O)CC(c1cccc(NC(=O)c3ccc(C#N)cc3)c1)O2` (stereo not given), 48.8%; that for `CC(=O)OCC1OC(OCC2OC(OC(C)=O)C(OC(C)=O)C(OC(C)=O)C2OC(C)=O)C(OC(C)=O)C(OC(C)=O)C1OC(C)=O` (stereo not given), 81.3%. The result for `COc1ccc(C2=NN(C(=O)c3cc(-c4ccc(C)cc4)nc4ccccc34)C(c3cc(-c4ccccc4)nn3-c3ccccc3)C2)cc1` (stereo not given) reads 98.1%; that for `Clc1ccc(/C=C/c2ccccn2)c(Cl)c1`, 29.3%; that for `Oc1c(-c2cc(C(F)(F)F)[nH]n2)cc(Cl)c(OCc2ccc(Cl)cc2)c1-c1ccc(Cl)c(C(F)(F)F)c1`, -21.4% (active).

With `COc1cc(CCC[P+](c2ccccc2)(c2ccccc2)c2ccccc2)cc2c1OCO2`, the growth is -22.7% (active). Take `Nc1ccc2c(c1)Cc1cc(N)c(N)cc1-2`: the growth was 76.6%. The result for `O=C1C(Cl)=C(Nc2cccc3cc4ccccc4nc23)C(=O)c2ccccc21` reads 40.9%; that for `O=c1nc(Nc2ccc([N+](=O)[O-])cc2O)sc2ccccc12`, 34.3%; that for `Nc1ccc(Cl)c2c(=O)c3ccccc3[nH]c12`, 34%. Regarding `Cc1[nH]c(C(=O)Nc2ccc(C(=O)NCC3CCNCC3)cc2OC(C)C)c(Cl)c1Cl`, the growth is 21.5%. The result for `COc1ccc(CN2C(=O)/C(=C\C(=O)c3ccc(OCCN4CCCCC4)cc3)c3ccccc32)cc1` reads 53.3%; that for `COc1ccc(C2=NN(c3nc(-c4ccc(OC)cc4)c(C#N)c(=O)n3C)C(=O)CC2)cc1`, 96.2%. For the compound `NC(=O)CCCN1C/C(=C\c2ccccc2)C(=O)c2ccccc21`, the growth is 90.8%. In the case of `O=C(CSc1nccc(Nc2ccc(S(=O)(=O)Nc3nccs3)cc2)n1)c1ccc(C(F)(F)F)cc1`, the growth is 97%.

For the origin of these results see PubChem BioAssay (NCI).
